Source: the supplement of paper PMC10849652
Targets with a hit are over-represented here; the source holds about 7,900 in all. About 0.6% of all pairs of compound and target were hits. Unmarked numbers belong to inactive results.

compound: c1cn2cc(-c3ccc4cn[nH]c4c3)nc(Nc3ccc(N4CCOCC4)cc3)c2n1 [entospletinib]; experiment: log2 fold change, soluble protein after heating vs DMSO (PISA); higher = thermal stabilisation; K562 cells, 10 uM, 30 min; active = over 0.2 and 3.5 SD of the protein, either way, in both replicates (recomputed)
Method in brief: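 Thermal stability values are relative to control samples and come from duplicates. They are expressed as log2 fold changes. For measurement, K562 cells (2×10^6 cells/mL) received 10 μM compound for 30 min, and aliquots were heated for 3 min over 48°C-58°C, pooled, and extracted at 4°C in PBS with 0.5% NP-40. Soluble protein, the supernatant after 21,000xg for 90 min, was quantified by TMTpro 16plex LC-MS/MS with equalised channel sums.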

Sequence of UniProt O00124 (O00124 whole entry, looked up): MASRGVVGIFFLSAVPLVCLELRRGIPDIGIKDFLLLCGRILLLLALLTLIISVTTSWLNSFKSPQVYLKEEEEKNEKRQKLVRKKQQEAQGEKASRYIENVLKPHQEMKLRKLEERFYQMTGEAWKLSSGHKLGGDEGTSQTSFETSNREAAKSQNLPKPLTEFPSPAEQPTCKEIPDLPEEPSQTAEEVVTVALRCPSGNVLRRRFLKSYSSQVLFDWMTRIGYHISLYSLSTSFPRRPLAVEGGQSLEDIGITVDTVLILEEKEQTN
Sequence of UniProt Q9NVA4 (Q9NVA4 whole entry, looked up): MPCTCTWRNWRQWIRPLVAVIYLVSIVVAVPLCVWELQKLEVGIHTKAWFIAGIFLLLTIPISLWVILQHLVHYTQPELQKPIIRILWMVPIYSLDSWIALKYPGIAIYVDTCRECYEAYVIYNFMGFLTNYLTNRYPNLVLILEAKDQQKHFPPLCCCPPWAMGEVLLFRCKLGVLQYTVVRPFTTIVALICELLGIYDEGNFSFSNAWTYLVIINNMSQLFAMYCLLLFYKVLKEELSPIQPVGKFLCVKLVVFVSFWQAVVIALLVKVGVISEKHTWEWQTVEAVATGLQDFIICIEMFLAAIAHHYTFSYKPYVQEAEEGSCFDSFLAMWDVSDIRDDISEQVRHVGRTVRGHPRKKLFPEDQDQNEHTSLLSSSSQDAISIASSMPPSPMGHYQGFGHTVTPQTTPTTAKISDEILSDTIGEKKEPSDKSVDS
Sequence of UniProt P0CG48 (P0CG48 whole entry, looked up): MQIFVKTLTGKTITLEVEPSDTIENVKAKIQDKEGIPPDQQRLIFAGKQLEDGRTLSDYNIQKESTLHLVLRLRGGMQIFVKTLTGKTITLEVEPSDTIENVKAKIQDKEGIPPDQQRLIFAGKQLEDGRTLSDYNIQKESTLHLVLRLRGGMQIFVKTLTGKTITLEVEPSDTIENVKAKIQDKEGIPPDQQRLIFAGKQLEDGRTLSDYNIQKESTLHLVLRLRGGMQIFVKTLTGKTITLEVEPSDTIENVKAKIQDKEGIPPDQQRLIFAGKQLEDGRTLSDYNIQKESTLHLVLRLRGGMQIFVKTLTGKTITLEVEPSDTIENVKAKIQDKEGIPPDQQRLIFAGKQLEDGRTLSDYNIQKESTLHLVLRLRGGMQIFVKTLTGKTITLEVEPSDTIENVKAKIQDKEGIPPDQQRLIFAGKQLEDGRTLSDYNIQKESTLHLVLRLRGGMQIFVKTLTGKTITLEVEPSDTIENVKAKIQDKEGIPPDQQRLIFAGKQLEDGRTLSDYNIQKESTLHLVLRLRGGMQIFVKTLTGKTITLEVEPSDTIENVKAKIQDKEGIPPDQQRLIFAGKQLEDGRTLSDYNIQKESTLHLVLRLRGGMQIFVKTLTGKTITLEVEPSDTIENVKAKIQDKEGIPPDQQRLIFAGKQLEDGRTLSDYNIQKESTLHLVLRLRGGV
Sequence of UniProt Q96LJ8 (Q96LJ8 whole entry, looked up): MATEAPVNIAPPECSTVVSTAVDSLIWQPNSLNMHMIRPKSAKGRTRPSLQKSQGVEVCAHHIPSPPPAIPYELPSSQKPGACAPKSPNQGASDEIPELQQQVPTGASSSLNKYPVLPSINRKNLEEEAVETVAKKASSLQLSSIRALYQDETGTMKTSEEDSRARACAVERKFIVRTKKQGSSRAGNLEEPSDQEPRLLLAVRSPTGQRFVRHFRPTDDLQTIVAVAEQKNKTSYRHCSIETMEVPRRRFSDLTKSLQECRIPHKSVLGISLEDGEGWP
Sequence of UniProt O95155 (O95155 whole entry, looked up): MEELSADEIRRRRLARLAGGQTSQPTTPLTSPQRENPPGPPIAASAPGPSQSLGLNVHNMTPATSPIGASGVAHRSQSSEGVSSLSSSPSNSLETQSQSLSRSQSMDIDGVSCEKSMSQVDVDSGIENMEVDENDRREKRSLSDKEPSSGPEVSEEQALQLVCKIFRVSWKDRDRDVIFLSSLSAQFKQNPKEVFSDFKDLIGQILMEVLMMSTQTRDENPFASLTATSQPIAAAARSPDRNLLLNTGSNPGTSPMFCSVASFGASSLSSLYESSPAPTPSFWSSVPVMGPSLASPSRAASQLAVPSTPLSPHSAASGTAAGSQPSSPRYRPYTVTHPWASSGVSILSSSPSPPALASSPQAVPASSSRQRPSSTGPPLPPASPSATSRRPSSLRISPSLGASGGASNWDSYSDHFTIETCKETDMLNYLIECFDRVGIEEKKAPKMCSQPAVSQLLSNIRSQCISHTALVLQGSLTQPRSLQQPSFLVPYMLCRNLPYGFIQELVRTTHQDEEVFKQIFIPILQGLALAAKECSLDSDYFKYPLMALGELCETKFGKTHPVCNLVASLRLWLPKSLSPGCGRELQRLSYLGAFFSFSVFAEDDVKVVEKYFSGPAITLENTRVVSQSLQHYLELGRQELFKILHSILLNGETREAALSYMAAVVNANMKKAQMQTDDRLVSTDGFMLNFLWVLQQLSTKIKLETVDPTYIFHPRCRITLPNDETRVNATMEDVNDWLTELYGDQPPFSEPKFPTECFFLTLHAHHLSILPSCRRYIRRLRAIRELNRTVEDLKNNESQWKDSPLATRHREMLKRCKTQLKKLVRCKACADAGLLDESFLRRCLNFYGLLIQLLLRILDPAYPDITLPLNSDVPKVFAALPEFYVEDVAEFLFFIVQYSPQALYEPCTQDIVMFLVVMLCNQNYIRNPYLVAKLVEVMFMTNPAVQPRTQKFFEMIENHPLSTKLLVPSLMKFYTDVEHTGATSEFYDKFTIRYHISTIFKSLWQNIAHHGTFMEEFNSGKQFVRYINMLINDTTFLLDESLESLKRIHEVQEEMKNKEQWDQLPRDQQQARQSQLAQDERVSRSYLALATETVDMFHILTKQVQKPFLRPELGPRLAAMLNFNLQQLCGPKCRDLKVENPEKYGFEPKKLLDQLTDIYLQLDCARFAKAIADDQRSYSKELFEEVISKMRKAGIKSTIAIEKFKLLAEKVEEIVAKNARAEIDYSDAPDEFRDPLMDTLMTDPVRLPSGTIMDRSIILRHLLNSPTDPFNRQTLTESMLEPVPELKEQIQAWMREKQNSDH
Sequence of UniProt Q96JG6 (Q96JG6 whole entry, looked up): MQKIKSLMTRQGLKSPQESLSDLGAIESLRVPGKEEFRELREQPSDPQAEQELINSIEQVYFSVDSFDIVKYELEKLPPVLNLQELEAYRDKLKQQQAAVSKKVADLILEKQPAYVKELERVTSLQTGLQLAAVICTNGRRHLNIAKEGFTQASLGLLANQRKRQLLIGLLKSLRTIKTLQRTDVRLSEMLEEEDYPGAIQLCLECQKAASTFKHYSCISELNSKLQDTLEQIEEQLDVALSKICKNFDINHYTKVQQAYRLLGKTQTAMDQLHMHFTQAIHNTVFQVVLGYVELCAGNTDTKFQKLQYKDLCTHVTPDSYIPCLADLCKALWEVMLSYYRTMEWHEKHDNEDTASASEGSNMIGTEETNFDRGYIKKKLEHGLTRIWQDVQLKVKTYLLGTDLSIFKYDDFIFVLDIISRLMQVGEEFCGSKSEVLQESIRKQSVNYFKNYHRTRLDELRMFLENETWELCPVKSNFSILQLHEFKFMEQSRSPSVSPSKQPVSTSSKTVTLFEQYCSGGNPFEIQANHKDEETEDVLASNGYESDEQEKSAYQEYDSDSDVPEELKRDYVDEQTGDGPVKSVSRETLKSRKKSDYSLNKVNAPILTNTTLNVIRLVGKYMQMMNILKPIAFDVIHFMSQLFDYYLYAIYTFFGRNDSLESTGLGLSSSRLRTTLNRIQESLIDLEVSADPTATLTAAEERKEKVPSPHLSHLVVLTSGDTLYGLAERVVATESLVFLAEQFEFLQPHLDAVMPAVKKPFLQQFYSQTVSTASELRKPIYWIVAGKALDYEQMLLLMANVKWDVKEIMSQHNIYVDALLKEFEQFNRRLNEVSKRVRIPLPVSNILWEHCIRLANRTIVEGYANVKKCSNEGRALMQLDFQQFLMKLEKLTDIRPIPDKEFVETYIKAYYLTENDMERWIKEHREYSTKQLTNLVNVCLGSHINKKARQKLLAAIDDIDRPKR
Sequence of UniProt P61960 (P61960 whole entry, looked up): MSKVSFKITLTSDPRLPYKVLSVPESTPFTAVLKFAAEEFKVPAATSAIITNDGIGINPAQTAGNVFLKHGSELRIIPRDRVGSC
Sequence of UniProt Q9Y5K5 (Q9Y5K5 whole entry, looked up): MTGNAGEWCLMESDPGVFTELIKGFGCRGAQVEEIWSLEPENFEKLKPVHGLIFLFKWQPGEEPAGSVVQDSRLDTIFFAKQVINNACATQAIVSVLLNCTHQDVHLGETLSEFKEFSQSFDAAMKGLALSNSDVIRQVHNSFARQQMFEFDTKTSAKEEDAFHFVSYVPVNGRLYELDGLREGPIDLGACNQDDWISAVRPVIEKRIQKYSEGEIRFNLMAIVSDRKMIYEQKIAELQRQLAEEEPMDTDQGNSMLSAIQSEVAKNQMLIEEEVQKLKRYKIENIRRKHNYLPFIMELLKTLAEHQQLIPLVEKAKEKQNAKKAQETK
Sequence of UniProt Q9NP79 (Q9NP79 whole entry, looked up): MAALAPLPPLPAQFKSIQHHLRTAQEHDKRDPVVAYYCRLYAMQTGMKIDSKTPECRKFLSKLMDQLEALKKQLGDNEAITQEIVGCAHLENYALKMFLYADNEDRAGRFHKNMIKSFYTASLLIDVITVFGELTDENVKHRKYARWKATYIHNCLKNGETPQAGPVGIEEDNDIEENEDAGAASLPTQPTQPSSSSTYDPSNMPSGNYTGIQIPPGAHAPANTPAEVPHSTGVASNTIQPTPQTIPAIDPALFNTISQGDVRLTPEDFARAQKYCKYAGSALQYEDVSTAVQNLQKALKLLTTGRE
Sequence of UniProt Q9UDW1 (Q9UDW1 whole entry, looked up): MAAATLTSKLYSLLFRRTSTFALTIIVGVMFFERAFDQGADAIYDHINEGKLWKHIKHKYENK
Sequence of UniProt Q16763 (Q16763 whole entry, looked up): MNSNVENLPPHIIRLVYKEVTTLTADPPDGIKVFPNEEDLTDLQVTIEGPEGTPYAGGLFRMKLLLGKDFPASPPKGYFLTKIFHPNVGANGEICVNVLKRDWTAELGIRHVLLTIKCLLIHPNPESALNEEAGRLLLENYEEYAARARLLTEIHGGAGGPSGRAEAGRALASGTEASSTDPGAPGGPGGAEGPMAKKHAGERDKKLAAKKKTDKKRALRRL

Target	log2 fold change
UBA1 (UniProt P22314)	-0.025
UBXN10 (UniProt Q96LJ8)	0.013
WDR61 (UniProt Q9GZS3)	0.009
TMEM8A (UniProt Q9HCN3)	-0.002
UBE2S (UniProt Q16763)	-0.029
UGGT1 (UniProt Q9NYU2)	-0.018
XRCC6 (UniProt P12956)	0
TMEM70 (UniProt Q9BUB7)	-0.009
UBA6	0.014
TMEM184C (UniProt Q9NVA4)	0.041
UGDH (UniProt O60701)	-0.033
VPS53 isoform 4 (UniProt Q5VIR6)	0.003
UBE2Q1 (UniProt Q7Z7E8)	0.007
TMEM120A (UniProt Q9BXJ8)	-0.404 (active)
XPO6 (UniProt Q96QU8)	-0.027
VPS50 (UniProt Q96JG6)	-0.045
UBC (UniProt P0CG48)	0.068
USP25 isoform 3 (UniProt Q9UHP3)	0
UBAP2L (UniProt F8W726)	-0.078
TP53BP1 isoform 2 (UniProt Q12888)	0.087

Target	log2 fold change
XRCC5 (UniProt P13010)	-0.039
UBXN8 (UniProt O00124)	-0.231
VTA1 (UniProt Q9NP79)	-0.005
WDR7 (UniProt Q9Y4E6)	0.126
WDR47 (UniProt O94967)	0.011
UFM1 isoform 2 (UniProt P61960)	0.079
UTP14A (UniProt Q9BVJ6)	0.042
VPS33B (UniProt Q9H267)	0.008
WDR37 isoform 2 (UniProt Q9Y2I8)	-0.004
TNPO2 (UniProt O14787)	-0.063
UBE4B isoform 4 (UniProt O95155)	-0.03
UCHL5 (UniProt Q9Y5K5)	-0.023
TMEM63B (UniProt Q5T3F8)	0.011
TPM2 (UniProt P07951)	-0.069
VDAC1 (UniProt C9JI87)	-0.088
WDR43 (UniProt Q15061)	-0.048
TMEM192 (UniProt Q8IY95)	0.071
UQCR10 (UniProt Q9UDW1)	-0.002
TUT4 (UniProt Q5TAX3)	0.066
TRIP10 (UniProt Q15642)	0.061
